Laboratory results: PMC7862700, “An all-to-all approach to the identification of sequence-specific readers for epigenetic DNA modifications on cytosine”

How the values were obtained:
Experiment in all cases: DAPPL (digital affinity profiling via proximity ligation, sequencing); 10 mM Tris-HCl pH 7.5, 50 mM NaCl, 1 mM DTT, 4% glycerol, room temperature, 30 min; GST-TFs on glutathione beads, 16-mer random dsDNA library, 0.1% formaldehyde crosslink after washing; high values mean tight binding
Details in all cases: protein: recombinant; tags: N-terminal GST; dsDNA, one strand shown
ERF = target: T1, ERF (Homo sapiens, UniProt P50548 1-548)
T1 sequence: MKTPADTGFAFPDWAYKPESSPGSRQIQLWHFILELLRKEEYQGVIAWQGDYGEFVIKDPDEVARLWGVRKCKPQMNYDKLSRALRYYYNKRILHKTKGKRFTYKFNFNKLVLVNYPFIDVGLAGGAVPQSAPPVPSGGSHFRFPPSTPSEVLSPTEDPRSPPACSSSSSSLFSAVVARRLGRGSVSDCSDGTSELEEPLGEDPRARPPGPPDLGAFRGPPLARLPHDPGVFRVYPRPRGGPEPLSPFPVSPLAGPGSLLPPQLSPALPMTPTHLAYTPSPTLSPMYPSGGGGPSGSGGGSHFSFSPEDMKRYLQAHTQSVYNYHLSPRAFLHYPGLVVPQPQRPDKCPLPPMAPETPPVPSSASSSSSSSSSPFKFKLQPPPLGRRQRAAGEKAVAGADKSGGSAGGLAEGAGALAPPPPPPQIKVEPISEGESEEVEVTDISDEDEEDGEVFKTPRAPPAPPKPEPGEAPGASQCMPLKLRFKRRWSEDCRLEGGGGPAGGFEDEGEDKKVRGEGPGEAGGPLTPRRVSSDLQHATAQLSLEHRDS
How it was run: (§1)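 Pools of DNA-barcoded human transcription factors, expressed in yeast as GST fusions on glutathione beads and combined with a tag-only sample, were incubated with 200 nmole of a 16-mer random double-stranded DNA library. Incubation took 30 min at room temperature in Tris/NaCl/DTT/glycerol buffer and was followed by washing, 0.1% formaldehyde crosslinking, proximity ligation (BsaI/T4 ligase, 1 h, 37 °C), PCR amplification and sequencing on an Illumina NextSeq500. Binding signal is the ratio of a hexamer's read frequency for a factor to its frequency for the tag-only sample.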

ETV3L = target: T2, ETV3L (Homo sapiens, UniProt Q6ZN32 1-361)
T2 sequence: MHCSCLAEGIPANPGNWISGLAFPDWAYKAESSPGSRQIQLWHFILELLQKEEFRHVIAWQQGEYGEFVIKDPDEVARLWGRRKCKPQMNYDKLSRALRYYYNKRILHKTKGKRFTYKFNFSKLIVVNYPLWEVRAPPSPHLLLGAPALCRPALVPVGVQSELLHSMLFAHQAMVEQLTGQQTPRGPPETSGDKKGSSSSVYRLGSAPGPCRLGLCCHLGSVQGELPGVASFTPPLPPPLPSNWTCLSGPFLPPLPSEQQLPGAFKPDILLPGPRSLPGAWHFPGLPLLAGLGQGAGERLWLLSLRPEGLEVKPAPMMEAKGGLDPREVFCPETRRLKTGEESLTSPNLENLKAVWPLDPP
How it was run: as §1

ETS2 = target: T3, ETS2 (Homo sapiens, UniProt P15036 1-469)
T3 sequence: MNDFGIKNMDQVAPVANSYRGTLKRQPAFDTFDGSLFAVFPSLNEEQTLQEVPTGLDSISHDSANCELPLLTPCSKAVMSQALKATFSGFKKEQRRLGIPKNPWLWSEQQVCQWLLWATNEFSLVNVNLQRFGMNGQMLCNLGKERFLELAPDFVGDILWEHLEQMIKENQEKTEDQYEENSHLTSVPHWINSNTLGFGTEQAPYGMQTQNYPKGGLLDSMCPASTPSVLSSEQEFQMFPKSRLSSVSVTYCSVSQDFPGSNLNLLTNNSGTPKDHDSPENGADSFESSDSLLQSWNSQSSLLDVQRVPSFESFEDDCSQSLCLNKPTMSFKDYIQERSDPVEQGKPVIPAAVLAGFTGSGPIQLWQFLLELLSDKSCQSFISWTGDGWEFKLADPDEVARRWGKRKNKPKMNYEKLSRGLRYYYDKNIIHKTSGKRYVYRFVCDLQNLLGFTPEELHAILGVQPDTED
How it was run: as §1

SPDEF = target: T4, SPDEF (Homo sapiens, UniProt O95238 1-335)
T4 sequence: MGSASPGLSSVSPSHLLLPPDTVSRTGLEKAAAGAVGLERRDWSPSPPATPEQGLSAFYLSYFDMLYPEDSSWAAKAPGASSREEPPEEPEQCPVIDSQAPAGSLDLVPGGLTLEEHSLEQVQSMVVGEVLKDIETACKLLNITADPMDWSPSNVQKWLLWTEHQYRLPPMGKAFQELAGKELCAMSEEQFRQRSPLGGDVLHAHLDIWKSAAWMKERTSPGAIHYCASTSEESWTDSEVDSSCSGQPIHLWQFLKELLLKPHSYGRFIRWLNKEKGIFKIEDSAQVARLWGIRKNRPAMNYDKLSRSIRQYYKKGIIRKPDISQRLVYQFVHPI
How it was run: as §1

ETV7 = target: T5, ETV7 (Homo sapiens, UniProt Q9Y603 1-341)
T5 sequence: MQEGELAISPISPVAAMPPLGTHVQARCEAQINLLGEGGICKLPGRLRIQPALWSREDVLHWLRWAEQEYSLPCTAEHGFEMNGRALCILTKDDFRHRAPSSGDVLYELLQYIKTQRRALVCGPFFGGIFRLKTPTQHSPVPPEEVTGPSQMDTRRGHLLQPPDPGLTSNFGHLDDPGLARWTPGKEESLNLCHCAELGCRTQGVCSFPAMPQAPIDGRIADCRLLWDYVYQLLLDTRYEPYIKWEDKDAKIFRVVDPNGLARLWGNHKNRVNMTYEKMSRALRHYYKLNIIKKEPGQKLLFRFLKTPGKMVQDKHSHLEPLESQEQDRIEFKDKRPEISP
How it was run: as §1

ELF5 = target: T6, ELF5 (Homo sapiens, UniProt Q9UKW6-2 1-255)
T6 sequence: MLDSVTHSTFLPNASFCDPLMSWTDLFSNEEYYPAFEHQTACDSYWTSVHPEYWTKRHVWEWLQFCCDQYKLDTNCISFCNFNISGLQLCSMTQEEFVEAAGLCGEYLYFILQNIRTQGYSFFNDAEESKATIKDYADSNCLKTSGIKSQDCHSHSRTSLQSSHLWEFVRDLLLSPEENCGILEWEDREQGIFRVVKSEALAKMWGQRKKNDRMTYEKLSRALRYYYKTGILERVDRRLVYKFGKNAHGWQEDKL
How it was run: as §1

ETV3 = target: T7, ETV3 (Homo sapiens, UniProt P41162-2 1-143)
T7 sequence: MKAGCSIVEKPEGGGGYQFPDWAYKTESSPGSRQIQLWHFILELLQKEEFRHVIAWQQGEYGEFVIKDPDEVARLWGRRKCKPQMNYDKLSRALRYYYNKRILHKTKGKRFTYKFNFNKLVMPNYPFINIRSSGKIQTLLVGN
How it was run: as §1

ETV6 = ETV6 (Homo sapiens, UniProt P41212 1-452)
How it was run: as §1

Sequence of ETV6 (P41212 whole entry): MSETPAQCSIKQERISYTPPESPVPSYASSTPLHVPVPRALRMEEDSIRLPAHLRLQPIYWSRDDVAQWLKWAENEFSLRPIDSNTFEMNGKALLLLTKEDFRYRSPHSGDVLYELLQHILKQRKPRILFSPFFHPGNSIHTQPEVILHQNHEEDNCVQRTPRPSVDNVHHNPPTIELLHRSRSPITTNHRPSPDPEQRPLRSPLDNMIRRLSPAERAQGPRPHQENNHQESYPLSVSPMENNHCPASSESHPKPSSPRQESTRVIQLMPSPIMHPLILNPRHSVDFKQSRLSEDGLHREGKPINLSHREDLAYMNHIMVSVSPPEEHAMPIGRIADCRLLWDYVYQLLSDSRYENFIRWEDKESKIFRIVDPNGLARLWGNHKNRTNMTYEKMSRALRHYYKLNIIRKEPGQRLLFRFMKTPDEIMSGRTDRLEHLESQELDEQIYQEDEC

Sequence | binding signal (ERF) | binding signal (ETV3L) | binding signal (ETS2) | binding signal (SPDEF) | binding signal (ETV7) | binding signal (ELF5) | binding signal (ETV3) | binding signal (ETV6)
GCCTTC | 1.47 fold enrichment (6-mer frequency, TF over GST control) | 1.45 fold enrichment (6-mer frequency, TF over GST control) | 1.44 fold enrichment (6-mer frequency, TF over GST control) | 1.47 fold enrichment (6-mer frequency, TF over GST control) | 1.47 fold enrichment (6-mer frequency, TF over GST control) | 1.67 fold enrichment (6-mer frequency, TF over GST control) | 1.63 fold enrichment (6-mer frequency, TF over GST control) | 1.47 fold enrichment (6-mer frequency, TF over GST control)
TTCAAA | 1.26 fold enrichment (6-mer frequency, TF over GST control) | 1.27 fold enrichment (6-mer frequency, TF over GST control) | 1.25 fold enrichment (6-mer frequency, TF over GST control) | 1.23 fold enrichment (6-mer frequency, TF over GST control) | 1.19 fold enrichment (6-mer frequency, TF over GST control) | 1.21 fold enrichment (6-mer frequency, TF over GST control) | 1.23 fold enrichment (6-mer frequency, TF over GST control) | 1.27 fold enrichment (6-mer frequency, TF over GST control)
TAGCTT | 1.29 fold enrichment (6-mer frequency, TF over GST control) | 1.24 fold enrichment (6-mer frequency, TF over GST control) | 1.29 fold enrichment (6-mer frequency, TF over GST control) | 1.08 fold enrichment (6-mer frequency, TF over GST control) | 1.16 fold enrichment (6-mer frequency, TF over GST control) | 1.22 fold enrichment (6-mer frequency, TF over GST control) | 1.16 fold enrichment (6-mer frequency, TF over GST control) | 1.28 fold enrichment (6-mer frequency, TF over GST control)
CTTCAG | 1.27 fold enrichment (6-mer frequency, TF over GST control) | 1.26 fold enrichment (6-mer frequency, TF over GST control) | 1.33 fold enrichment (6-mer frequency, TF over GST control) | 1.34 fold enrichment (6-mer frequency, TF over GST control) | 1.29 fold enrichment (6-mer frequency, TF over GST control) | 1.35 fold enrichment (6-mer frequency, TF over GST control) | 1.17 fold enrichment (6-mer frequency, TF over GST control) | 1.37 fold enrichment (6-mer frequency, TF over GST control)
TCGTTT | 1.07 fold enrichment (6-mer frequency, TF over GST control) | 1.15 fold enrichment (6-mer frequency, TF over GST control) | 1.28 fold enrichment (6-mer frequency, TF over GST control) | 1.12 fold enrichment (6-mer frequency, TF over GST control) | 1.31 fold enrichment (6-mer frequency, TF over GST control) | 1.27 fold enrichment (6-mer frequency, TF over GST control) | 1.25 fold enrichment (6-mer frequency, TF over GST control) | 1.15 fold enrichment (6-mer frequency, TF over GST control)
ATCTCT | 1.38 fold enrichment (6-mer frequency, TF over GST control) | 1.27 fold enrichment (6-mer frequency, TF over GST control) | 1.29 fold enrichment (6-mer frequency, TF over GST control) | 1.18 fold enrichment (6-mer frequency, TF over GST control) | 1.14 fold enrichment (6-mer frequency, TF over GST control) | 1.25 fold enrichment (6-mer frequency, TF over GST control) | 1.25 fold enrichment (6-mer frequency, TF over GST control) | 1.27 fold enrichment (6-mer frequency, TF over GST control)
AATTGT | 1.36 fold enrichment (6-mer frequency, TF over GST control) | 1.29 fold enrichment (6-mer frequency, TF over GST control) | 1.31 fold enrichment (6-mer frequency, TF over GST control) | 1.21 fold enrichment (6-mer frequency, TF over GST control) | 1.39 fold enrichment (6-mer frequency, TF over GST control) | 1.35 fold enrichment (6-mer frequency, TF over GST control) | 1.31 fold enrichment (6-mer frequency, TF over GST control) | 1.26 fold enrichment (6-mer frequency, TF over GST control)
TTAGCA | 1.29 fold enrichment (6-mer frequency, TF over GST control) | 1.26 fold enrichment (6-mer frequency, TF over GST control) | 1.16 fold enrichment (6-mer frequency, TF over GST control) | 1.23 fold enrichment (6-mer frequency, TF over GST control) | 1.19 fold enrichment (6-mer frequency, TF over GST control) | 1.15 fold enrichment (6-mer frequency, TF over GST control) | 1.19 fold enrichment (6-mer frequency, TF over GST control) | 1.25 fold enrichment (6-mer frequency, TF over GST control)
TTAATG | 1.05 fold enrichment (6-mer frequency, TF over GST control) | 1.19 fold enrichment (6-mer frequency, TF over GST control) | 1.2 fold enrichment (6-mer frequency, TF over GST control) | 1.19 fold enrichment (6-mer frequency, TF over GST control) | 1.26 fold enrichment (6-mer frequency, TF over GST control) | 1.19 fold enrichment (6-mer frequency, TF over GST control) | 1.21 fold enrichment (6-mer frequency, TF over GST control) | 1.19 fold enrichment (6-mer frequency, TF over GST control)
CGATTG | 1.24 fold enrichment (6-mer frequency, TF over GST control) | 1.17 fold enrichment (6-mer frequency, TF over GST control) | 1.15 fold enrichment (6-mer frequency, TF over GST control) | 1.22 fold enrichment (6-mer frequency, TF over GST control) | 1.18 fold enrichment (6-mer frequency, TF over GST control) | 1.11 fold enrichment (6-mer frequency, TF over GST control) | 1.07 fold enrichment (6-mer frequency, TF over GST control) | 1.22 fold enrichment (6-mer frequency, TF over GST control)
TACTTC | 3.18 fold enrichment (6-mer frequency, TF over GST control) | 3.22 fold enrichment (6-mer frequency, TF over GST control) | 3.64 fold enrichment (6-mer frequency, TF over GST control) | 4.31 fold enrichment (6-mer frequency, TF over GST control) | 3.62 fold enrichment (6-mer frequency, TF over GST control) | 4.77 fold enrichment (6-mer frequency, TF over GST control) | 3.67 fold enrichment (6-mer frequency, TF over GST control) | 4.67 fold enrichment (6-mer frequency, TF over GST control)
ATTTAG | 1.22 fold enrichment (6-mer frequency, TF over GST control) | 1.15 fold enrichment (6-mer frequency, TF over GST control) | 1.07 fold enrichment (6-mer frequency, TF over GST control) | 1.13 fold enrichment (6-mer frequency, TF over GST control) | 1.07 fold enrichment (6-mer frequency, TF over GST control) | 1.04 fold enrichment (6-mer frequency, TF over GST control) | 1.12 fold enrichment (6-mer frequency, TF over GST control) | 1.21 fold enrichment (6-mer frequency, TF over GST control)
TTCTTC | 1.78 fold enrichment (6-mer frequency, TF over GST control) | 1.83 fold enrichment (6-mer frequency, TF over GST control) | 1.7 fold enrichment (6-mer frequency, TF over GST control) | 1.72 fold enrichment (6-mer frequency, TF over GST control) | 1.7 fold enrichment (6-mer frequency, TF over GST control) | 2.02 fold enrichment (6-mer frequency, TF over GST control) | 1.8 fold enrichment (6-mer frequency, TF over GST control) | 1.93 fold enrichment (6-mer frequency, TF over GST control)
AAGTTA | 1.24 fold enrichment (6-mer frequency, TF over GST control) | 1.18 fold enrichment (6-mer frequency, TF over GST control) | 1.24 fold enrichment (6-mer frequency, TF over GST control) | 1.08 fold enrichment (6-mer frequency, TF over GST control) | 1.21 fold enrichment (6-mer frequency, TF over GST control) | 1.21 fold enrichment (6-mer frequency, TF over GST control) | 1.19 fold enrichment (6-mer frequency, TF over GST control) | 1.3 fold enrichment (6-mer frequency, TF over GST control)
CGCCTT | 1.35 fold enrichment (6-mer frequency, TF over GST control) | 1.29 fold enrichment (6-mer frequency, TF over GST control) | 1.3 fold enrichment (6-mer frequency, TF over GST control) | 1.3 fold enrichment (6-mer frequency, TF over GST control) | 1.34 fold enrichment (6-mer frequency, TF over GST control) | 1.52 fold enrichment (6-mer frequency, TF over GST control) | 1.45 fold enrichment (6-mer frequency, TF over GST control) | 1.52 fold enrichment (6-mer frequency, TF over GST control)
